Values joined by “and” are separate entries in the source; they are usually repeats but may differ in a detail not shown here. Identical values can stand only once. Active and inactive are the calls of the source.
How the values were obtained:
[1] = tested on: PRMT1 (protein arginine N-methyltransferase 1); assay: small molecules binding arginine methyltransferase PRMT1 – biochemical, small-molecule microarray, 635 nm fluorescence, primary screen (AID 1088); details: higher = more signal;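 note: binding of Prmt1 protein to compounds spotted on small-molecule microarray slides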
[2] = growth effects on S. cerevisiae YJM789 – YJM789 clinical isolate, OD600, 24 h, basal, primary screen (AID 1089); details: higher = more signal, called active from +8 up or from −8 down;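 note: growth of clinical yeast isolate S. cerevisiae YJM 789 seeded 1000 cells per well; test concentration not given here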
[3] = S. pombe growth modifiers, basal conditions – strain 972, OD600, 24 h, no modulator, primary screen (AID 1090);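 note: basal condition with compound alone and no growth modifier present; test concentration not given here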; details: S. pombe 972 growth, higher = more signal, called active from +8 up or from −8 down
[4] = budding yeast growth modifiers under rapamycin – strain BY4716, OD600, 96 h, primary screen (AID 1091); note: test concentration not given here; details: S. cerevisiae BY4716 + rapamycin, higher = more signal, called active from +8 up or from −8 down
[5] = molecular target: Torsin-1A-interacting protein 2 (Homo sapiens) (UniProt Q8NFQ8); assay: small molecules binding lysate-expressed LULL1 – cell lysate, human LULL1 lysate, 635/667 nm fluorescence, primary screen (AID 1092); details: small-molecule microarray, hLULL1 lysate binding, 635 nm fluorescence; higher = more signal;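 note: probe is lysate of COS7 cells overexpressing human LULL1; score merges per-feature 667 nm fluorescence with signal-to-noise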
[6] = optical density change of DRC41 E. coli – strain DRC41, OD650, 24 h, E. coli filamentation project, primary screen (AID 1093);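 note: MC1000 strain lacking acrAB efflux and sulA so SOS filamentation is blocked; test concentration not given here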; details: E. coli DRC41 growth, higher = more signal, called active from +8 up or from −8 down
[7] = probe aLefty2 binding to arrayed compounds – biochemical, biotinylated probe, 635/667 nm fluorescence, primary screen (AID 1094); details: small-molecule microarray, higher = more signal;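 note: score merges spot fluorescence near 667 nm with spot signal-to-noise ratio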
[8] = tested on: Noggin (protein binding on small-molecule microarray); assay: small molecules binding Noggin protein – biochemical, 635/667 nm fluorescence, primary screen (AID 1095); details: 635 nm fluorescence, higher = more signal;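 note: score merges 667 nm feature fluorescence with signal to noise over triplicate slides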
[9] = molecular target: Neurogenic locus notch homolog protein 3 (Homo sapiens) (UniProt Q9UM47); assay: small molecules binding NOTCH3 protein – biochemical, 635/667 nm fluorescence, primary screen (AID 1096); details: small-molecule microarray, 635 nm fluorescence, higher = more signal
[10] = probe aEGFR binding to arrayed compounds – biochemical, biotinylated probe, 635/667 nm fluorescence, primary screen (AID 1097); details: small-molecule microarray, higher = more signal;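 note: probe is a biotinylated anti-EGFR antibody binding compounds printed on slides; score combines fluorescence near 667 nm and signal to noise of each spot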
[11] = tested on: Plasmodium falciparum Sir2 (PF13_0152, Sir2A); assay: Plasmodium falciparum Sir2A binding compounds – biochemical, small-molecule microarray, 635 nm fluorescence, primary screen (AID 1098); details: fluorescence 635 nm, higher = more signal;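 note: score merges spot fluorescence intensity with its signal-to-noise ratio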
[12] = probe aDKK1 binding to arrayed compounds – biochemical, biotinylated probe, 635/667 nm fluorescence, primary screen (AID 1099); details: small-molecule microarray, higher = more signal;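 note: score merges 667nm spot fluorescence with signal to noise across triplicate slides; reference of the scale not given here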
[13] = probe aCHRDL2 binding to arrayed compounds – biochemical, biotinylated probe, 635/667 nm fluorescence, primary screen (AID 1100); details: small-molecule microarray, higher = more signal
[14] = change in splice reporter luminescence, either direction, cell-based, HEK293, spliceosome inhibition project, primary screen (AID 1101); details: HEK293 splicing luciferase reporter, 24 h, higher = more signal, called active from +8 up or from −8 down;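 note: HEK293 cells carrying a splicing-competent luciferase reporter gene; test concentration not given here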
[15] = molecular target: Fibroblast growth factor 10 (Homo sapiens) (UniProt O15520); assay: compounds binding fibroblast growth factor 10 – biochemical, small-molecule microarray, 635 nm fluorescence, primary screen (AID 1102); details: FGF10 binding, fluorescence 635 nm, higher = more signal
[16] = tested on: glycogen synthase kinase-3 (GSK3A per assay name; protocol says GSK3B); assay: compounds binding glycogen synthase kinase-3 – biochemical, small-molecule microarray, 635 nm fluorescence, GSK3A, primary screen (AID 1103); details: fluorescence 635 nm, higher = more signal; note: the record names both GSK3A and GSK3B
[17] = molecular target: Epidermal growth factor receptor (Homo sapiens) (UniProt P00533); assay: compounds binding epidermal growth factor receptor – biochemical, small-molecule microarray, 635 nm fluorescence, primary screen (AID 1104); details: EGFR binding, higher = more signal;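 note: score merges 667 nm emission intensity with spot signal to noise over triplicate slides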
[18] = molecular target: Follistatin-related protein 3 (Homo sapiens) (UniProt O95633); assay: compounds binding follistatin-related protein 3 – biochemical, small-molecule microarray, 635 nm fluorescence, primary screen (AID 1105); details: FSTL3 binding, higher = more signal;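 note: score merges emission near 667 nm and signal to noise per printed spot across three slides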
[19] = molecular target: Dickkopf-related protein 1 (Homo sapiens) (UniProt O94907); assay: small molecules binding DKK1 protein – biochemical, small-molecule microarray, 635 nm fluorescence scan, primary screen (AID 1106); details: higher = more signal;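 note: score merges emission near 667 nm with signal to noise over three replicate slides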
[20] = tested on: Inhibin beta A chain (activin A); assay: small molecules binding activin A – biochemical, small-molecule microarray, 635 nm fluorescence scan, primary screen (AID 1107); details: INHBA, higher = more signal;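 note: mouse activin A protein probed at 4.33 µg/mL on printed slides; score merges bound-protein fluorescence near 667 nm with spot signal-to-noise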

Sequence of Dickkopf-related protein 1 (Homo sapiens) (O94907 whole entry, looked up): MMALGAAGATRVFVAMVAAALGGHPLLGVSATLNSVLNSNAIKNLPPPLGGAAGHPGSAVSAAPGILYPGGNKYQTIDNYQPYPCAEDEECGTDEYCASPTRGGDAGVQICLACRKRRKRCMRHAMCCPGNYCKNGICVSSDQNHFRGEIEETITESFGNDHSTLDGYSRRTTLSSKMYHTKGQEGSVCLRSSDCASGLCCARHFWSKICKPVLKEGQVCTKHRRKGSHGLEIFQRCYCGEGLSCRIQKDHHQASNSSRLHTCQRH
Sequence of Follistatin-related protein 3 (Homo sapiens) (O95633 whole entry, looked up): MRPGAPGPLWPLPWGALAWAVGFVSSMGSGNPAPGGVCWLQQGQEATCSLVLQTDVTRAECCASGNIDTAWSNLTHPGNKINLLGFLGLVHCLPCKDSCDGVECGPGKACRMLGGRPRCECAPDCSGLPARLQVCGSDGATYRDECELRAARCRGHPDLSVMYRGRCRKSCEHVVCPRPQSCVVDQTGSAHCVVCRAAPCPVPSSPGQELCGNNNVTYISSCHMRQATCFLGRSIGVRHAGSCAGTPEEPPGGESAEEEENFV
Sequence of Neurogenic locus notch homolog protein 3 (Homo sapiens) (Q9UM47 whole entry, looked up): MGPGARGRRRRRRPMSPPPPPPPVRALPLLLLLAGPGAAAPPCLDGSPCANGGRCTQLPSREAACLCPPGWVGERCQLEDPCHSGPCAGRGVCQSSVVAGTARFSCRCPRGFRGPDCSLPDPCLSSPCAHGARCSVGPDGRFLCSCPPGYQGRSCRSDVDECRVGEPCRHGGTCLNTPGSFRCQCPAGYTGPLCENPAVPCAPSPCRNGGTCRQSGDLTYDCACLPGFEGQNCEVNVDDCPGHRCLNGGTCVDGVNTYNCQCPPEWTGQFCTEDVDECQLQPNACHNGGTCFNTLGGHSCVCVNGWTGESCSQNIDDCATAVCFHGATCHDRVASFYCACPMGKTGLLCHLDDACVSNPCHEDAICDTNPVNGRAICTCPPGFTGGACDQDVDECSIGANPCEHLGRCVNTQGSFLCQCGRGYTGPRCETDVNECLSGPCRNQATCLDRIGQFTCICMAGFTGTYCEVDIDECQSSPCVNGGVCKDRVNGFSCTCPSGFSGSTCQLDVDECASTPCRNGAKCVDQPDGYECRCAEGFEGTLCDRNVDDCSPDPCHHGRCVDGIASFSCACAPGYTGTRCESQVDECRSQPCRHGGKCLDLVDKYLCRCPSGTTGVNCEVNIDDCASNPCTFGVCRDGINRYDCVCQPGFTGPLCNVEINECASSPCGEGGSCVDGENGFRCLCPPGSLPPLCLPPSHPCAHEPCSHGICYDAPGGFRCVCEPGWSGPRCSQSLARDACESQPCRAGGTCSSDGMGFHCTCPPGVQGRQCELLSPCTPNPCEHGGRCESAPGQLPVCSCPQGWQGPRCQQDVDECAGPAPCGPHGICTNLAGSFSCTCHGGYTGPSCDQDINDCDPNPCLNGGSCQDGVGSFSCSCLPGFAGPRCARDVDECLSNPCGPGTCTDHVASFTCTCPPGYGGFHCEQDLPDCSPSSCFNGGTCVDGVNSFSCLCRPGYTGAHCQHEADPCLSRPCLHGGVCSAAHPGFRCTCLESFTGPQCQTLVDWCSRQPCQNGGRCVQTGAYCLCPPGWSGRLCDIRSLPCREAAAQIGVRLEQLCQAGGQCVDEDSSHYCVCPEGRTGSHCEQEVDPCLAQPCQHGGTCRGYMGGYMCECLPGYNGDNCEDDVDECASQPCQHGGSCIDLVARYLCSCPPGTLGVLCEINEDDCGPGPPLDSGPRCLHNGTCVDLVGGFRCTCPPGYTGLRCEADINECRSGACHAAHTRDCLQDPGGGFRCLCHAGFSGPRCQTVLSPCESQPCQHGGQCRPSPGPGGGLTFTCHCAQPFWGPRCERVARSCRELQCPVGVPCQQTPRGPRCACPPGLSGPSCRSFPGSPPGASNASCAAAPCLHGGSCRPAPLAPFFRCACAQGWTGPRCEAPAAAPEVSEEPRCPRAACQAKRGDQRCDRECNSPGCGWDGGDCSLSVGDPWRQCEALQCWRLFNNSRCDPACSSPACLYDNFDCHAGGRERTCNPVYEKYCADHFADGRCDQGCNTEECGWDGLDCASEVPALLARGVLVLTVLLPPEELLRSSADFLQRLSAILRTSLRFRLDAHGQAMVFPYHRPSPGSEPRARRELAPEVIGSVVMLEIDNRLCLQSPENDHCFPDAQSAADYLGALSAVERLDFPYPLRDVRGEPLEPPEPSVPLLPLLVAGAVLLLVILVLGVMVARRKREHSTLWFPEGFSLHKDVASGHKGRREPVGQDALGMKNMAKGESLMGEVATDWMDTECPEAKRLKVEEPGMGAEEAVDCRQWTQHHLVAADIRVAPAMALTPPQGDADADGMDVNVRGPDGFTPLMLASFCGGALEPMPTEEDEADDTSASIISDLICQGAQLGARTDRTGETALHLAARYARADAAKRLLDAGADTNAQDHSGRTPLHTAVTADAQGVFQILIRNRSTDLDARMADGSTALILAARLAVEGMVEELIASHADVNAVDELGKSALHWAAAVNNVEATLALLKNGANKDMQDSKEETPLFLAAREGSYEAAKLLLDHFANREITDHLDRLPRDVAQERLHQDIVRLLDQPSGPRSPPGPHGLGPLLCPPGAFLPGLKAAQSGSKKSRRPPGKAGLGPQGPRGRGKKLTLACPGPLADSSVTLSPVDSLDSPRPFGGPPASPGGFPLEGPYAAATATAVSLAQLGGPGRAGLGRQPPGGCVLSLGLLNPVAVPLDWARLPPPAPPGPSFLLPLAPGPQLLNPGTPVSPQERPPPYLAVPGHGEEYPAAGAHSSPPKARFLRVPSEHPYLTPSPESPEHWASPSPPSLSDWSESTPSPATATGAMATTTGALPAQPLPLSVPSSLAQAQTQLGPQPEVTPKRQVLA
Sequence of Epidermal growth factor receptor (Homo sapiens) (P00533 whole entry, looked up): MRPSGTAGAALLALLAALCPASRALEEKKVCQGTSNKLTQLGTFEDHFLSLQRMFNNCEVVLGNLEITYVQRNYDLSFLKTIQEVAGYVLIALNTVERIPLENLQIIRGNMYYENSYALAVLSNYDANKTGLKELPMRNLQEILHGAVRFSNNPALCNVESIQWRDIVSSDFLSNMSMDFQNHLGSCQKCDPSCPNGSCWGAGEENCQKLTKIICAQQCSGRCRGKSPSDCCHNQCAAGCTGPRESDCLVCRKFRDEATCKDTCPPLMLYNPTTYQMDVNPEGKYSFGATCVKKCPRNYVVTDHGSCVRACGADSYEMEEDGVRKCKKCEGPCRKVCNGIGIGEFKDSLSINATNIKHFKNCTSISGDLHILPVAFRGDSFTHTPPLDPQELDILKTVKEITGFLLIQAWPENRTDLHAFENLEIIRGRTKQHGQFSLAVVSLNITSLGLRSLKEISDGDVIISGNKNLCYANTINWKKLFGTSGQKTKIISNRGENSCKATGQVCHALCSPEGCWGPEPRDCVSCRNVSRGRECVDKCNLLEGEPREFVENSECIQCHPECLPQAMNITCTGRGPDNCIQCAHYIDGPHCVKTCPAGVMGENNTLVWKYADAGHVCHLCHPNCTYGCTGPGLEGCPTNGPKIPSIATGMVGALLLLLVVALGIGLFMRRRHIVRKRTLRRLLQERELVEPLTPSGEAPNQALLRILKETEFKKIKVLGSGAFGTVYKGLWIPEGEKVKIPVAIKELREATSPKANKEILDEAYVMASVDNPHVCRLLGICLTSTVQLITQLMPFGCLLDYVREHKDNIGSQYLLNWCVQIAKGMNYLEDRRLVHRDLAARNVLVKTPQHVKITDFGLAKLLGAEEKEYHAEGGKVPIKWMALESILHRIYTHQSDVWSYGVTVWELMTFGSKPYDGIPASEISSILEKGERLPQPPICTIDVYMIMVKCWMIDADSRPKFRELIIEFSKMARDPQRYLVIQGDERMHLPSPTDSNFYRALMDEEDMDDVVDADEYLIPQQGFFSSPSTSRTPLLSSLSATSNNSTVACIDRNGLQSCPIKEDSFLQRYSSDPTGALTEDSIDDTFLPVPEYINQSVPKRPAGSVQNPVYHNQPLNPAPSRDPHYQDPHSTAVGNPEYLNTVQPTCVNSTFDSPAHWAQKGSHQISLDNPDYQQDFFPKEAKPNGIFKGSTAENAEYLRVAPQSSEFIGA
Sequence of Fibroblast growth factor 10 (Homo sapiens) (O15520 whole entry, looked up): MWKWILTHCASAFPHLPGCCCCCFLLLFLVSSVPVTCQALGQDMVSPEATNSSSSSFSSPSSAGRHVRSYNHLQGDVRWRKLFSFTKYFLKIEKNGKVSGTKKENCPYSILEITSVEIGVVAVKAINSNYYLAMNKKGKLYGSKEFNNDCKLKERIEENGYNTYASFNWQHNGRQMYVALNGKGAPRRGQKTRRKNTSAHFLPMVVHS
Sequence of Torsin-1A-interacting protein 2 (Homo sapiens) (Q8NFQ8 whole entry, looked up): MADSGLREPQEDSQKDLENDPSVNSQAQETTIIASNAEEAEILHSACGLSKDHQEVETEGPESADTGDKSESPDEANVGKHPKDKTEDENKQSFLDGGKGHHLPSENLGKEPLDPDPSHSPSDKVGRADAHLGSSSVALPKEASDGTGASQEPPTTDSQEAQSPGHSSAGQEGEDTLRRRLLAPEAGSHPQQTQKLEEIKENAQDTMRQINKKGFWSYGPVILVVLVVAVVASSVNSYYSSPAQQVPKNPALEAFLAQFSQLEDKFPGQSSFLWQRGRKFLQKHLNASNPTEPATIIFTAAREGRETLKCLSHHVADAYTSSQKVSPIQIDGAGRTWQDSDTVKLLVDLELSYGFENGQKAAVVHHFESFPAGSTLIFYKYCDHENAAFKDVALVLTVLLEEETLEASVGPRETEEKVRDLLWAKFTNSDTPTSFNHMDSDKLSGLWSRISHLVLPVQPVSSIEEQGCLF

| Compound | composite z-score [1] | z-score [2] | z-score [3] | z-score [4] | composite z-score [5] | z-score [6] | composite z-score [7] | composite z-score [8] | composite z-score [9] | composite z-score [10] | composite z-score [11] | composite z-score [12] | composite z-score [13] | z-score [14] | composite z-score [15] | composite z-score [16] | composite z-score [17] | composite z-score [18] | composite z-score [19] | composite z-score [20] |
| --- | --- | --- | --- | --- | --- | --- | --- | --- | --- | --- | --- | --- | --- | --- | --- | --- | --- | --- | --- | --- |
| C=CCN(CCCC)C(=O)C1N(CCOCCO)C(=O)C2C(C(=O)O)C3C=CC21O3 (stereo not given) | -0.779 and -1.02 | 0.784 (inactive) and 1.05 (inactive) | 0.269 (inactive) and 0.777 (inactive) | 1.11 (inactive) and 1.07 (inactive) | 2.94 and -0.643 | 0.489 (inactive) and 0.0433 (inactive) | -0.0065 and -0.291 | -2.5 and -2.13 | -0.298 and -1.36 | -0.326 and -0.314 | 1.46 and 0.591 | -0.0203 and -0.336 | 1.02 and 0.53 | 0.391 (inactive) and 0.915 (inactive) | -1.38 and -1.65 | -1.47 and -1.21 | -1.89 and -1.27 | -1.5 and -2.25 | -3.09 and -1.87 | -3.45 and -2.19 |
| CC(C)CON=C1C[C@@H](O)[C@@H](O)[C@@H]2[C@@H]3C(=O)N(c4cccc(Oc5ccccc5)c4)C(=O)[C@@H]3CC[C@H]12 | 0.973 | 0.097 (inactive) | 0.561 (inactive) | -0.54 (inactive) | 0.897 | 1.04 (inactive) | -0.136 | 0.318 | 0.951 | -0.0549 | 0.0512 | -0.354 | -0.712 | -0.00485 (inactive) | 0.357 | 0.278 | 0.338 | 0.571 | 0.661 | -0.15 |
| CC(=O)OC[C@H]1O[C@H](C#CC(C)(C)C)C=C[C@@H]1OC(C)=O | 0.975 | -0.0789 (inactive) | -1.48 (inactive) | -0.589 (inactive) | 1.3 | 0.459 (inactive) | -0.177 | 0.369 | 0.695 | 0.0168 | 0.731 | 0.202 | -0.508 | 1.16 (inactive) | 0.871 | 0.225 | 0.274 | 1.31 | 0.535 | -0.209 |
| CCN1C(=O)[C@H]2[C@H]3[C@H](O)[C@H](O)CC(=NOC[C@@H](O)COCc4ccco4)[C@@H]3CC[C@H]2C1=O | 1.4 and 0.727 | 0.686 (inactive) and 0.102 (inactive) | 0.315 (inactive) and 0.174 (inactive) | 1.29 (inactive) and 0.945 (inactive) | -1.03 and 0.493 | 0.0584 (inactive) and -1.13 (inactive) | -0.266 and -0.44 | 0.445 and -0.121 | -0.365 and -0.32 | 0.0747 and -0.0413 | 0.449 and 1.11 | 0.439 and -0.572 | -1.3 and -1.1 | 0.259 (inactive) and 0.403 (inactive) | -0.397 and 0.588 | 0.823 and -0.198 | 1.28 and 0.0979 | 1.21 and -0.333 | 1.56 and 0.836 | 0.666 and -0.0006 |
| COc1ccc(COC(=O)NN=C2C[C@@H](O)[C@@H](O)[C@@H]3[C@@H]4C(=O)N(C(C)(C)C)C(=O)[C@@H]4CC[C@H]23)cc1 | 1.28 | -1.76 (inactive) | -1.05 (inactive) | -0.715 (inactive) | 2.14 | -0.0531 (inactive) | -0.277 | 0.468 | 0.469 | -0.132 | 0.871 | -0.325 | -0.25 | -0.544 (inactive) | 0.589 | 0.241 | -0.0313 | 0.121 | -0.116 | -0.786 |
| C=CCN(CCCC)C(=O)C(c1cccs1)N(C(=O)/C=C\C(=O)O)c1c(Cl)cccc1CO (stereo not given) | -0.663 and -0.538 | 0.135 (inactive) and 0.537 (inactive) | -0.266 (inactive) and 1.12 (inactive) | -0.548 (inactive) and -0.522 (inactive) | 0.376 and 0.744 | 0.224 (inactive) and -0.174 (inactive) | 0.148 and -0.235 | -1.97 and -2.53 | -2.02 and -1.33 | -0.451 and -0.328 | 0.129 and 1.61 | -0.0631 and -0.131 | 1.25 and 0.906 | 0.173 (inactive) and 0.771 (inactive) | -2.81 and -1.97 | -0.944 and -0.892 | -2.16 and -2.02 | -1.44 and -2.65 | -3.42 and -2.44 | -3.52 and -2.04 |
| C=CCN(C(=O)C(c1cccs1)N(CCOCCO)C(=O)/C=C\C(=O)O)C(C)(C)C (stereo not given) | -1.16 and -0.597 | 0.592 (inactive) and 0.385 (inactive) | -1.35 (inactive) and -0.863 (inactive) | 0.103 (inactive) and 0.0577 (inactive) | -2.06 and 0.15 | 1.41 (inactive) and 0.711 (inactive) | -0.0674 and -0.167 | -1.85 and -2.31 | -1.9 and -0.936 | -0.277 and -0.339 | -1.45 and 1.17 | -0.214 and -0.188 | 0.336 and 0.718 | -0.0364 (inactive) and 0.0433 (inactive) | -1.34 and -1.24 | -1.46 and -0.651 | -1.21 and -0.944 | -1.64 and -1.94 | -2.14 and -2.17 | -0.96 and -1.53 |
| CO[C@H]1COC(=O)CC=C[C@@H](C)COC(=O)[C@@H](OCc2ccccc2)C=C[C@@H]1C | 1.47 | -0.744 (inactive) | -1.31 (inactive) | -0.855 (inactive) | -0.404 | 0.973 (inactive) | -0.353 | 2.02 | -0.294 | -0.135 | 0.661 | -0.533 | -1.54 | 0.19 (inactive) | 0.241 | 1.1 | 0.831 | 1.32 | 0.644 | 1.57 |

From PubChem BioAssay
